B1: design_609_7ee6ce64-4629-41e8-bcb4-ba0da017284d_1733_dldesign_0_cycle1_af2pred (protein)
chain: SEKDKAIMEATFHANGALNLADVGGDKKEIEKEAKLAKEHAEKAAKLSSKEEGAKILEYVEKKVKEVEEKLKKL
B2: design_609_7ee6ce64-4629-41e8-bcb4-ba0da017284d_1726_dldesign_0_cycle1_af2pred (protein)
chain: AAAEEIAKAKAVYDKRKAKAQEYEKKGDYKGAANEYDIAAAQLGMAAAGLSPEAAAVAKALAEEAKKLAEEAEKKLAE
B3: design_609_7ee6ce64-4629-41e8-bcb4-ba0da017284d_2438_dldesign_0_cycle1_af2pred (protein)
chain: MKEEMIKEAKKLMEEGKKKFEEAVKLPASEAAEASKLMHEGHELLTEAAWLAKKAGDEELAKEAKKARKEAVKKGKEAQAASAAA
B4: design_609_7ee6ce64-4629-41e8-bcb4-ba0da017284d_1938_dldesign_0_cycle1_af2pred (protein)
chain: EEELKKLIEEHMEKLAKEAEKADPEVGKEVKEALKKAKKLNVGEAISLFLSTGARAAKEIGKKDPEKGKKVKEIVDKALDEIFSK
B5: design_609_7ee6ce64-4629-41e8-bcb4-ba0da017284d_1448_dldesign_0_cycle1_af2pred (protein)
chain: AEEEARKERLEAAKKELNELRLKAADSGDAEKALEYAKQAEAVAEKAGIPEDGEKAARVIRSIAEALKKN
B6: design_609_7ee6ce64-4629-41e8-bcb4-ba0da017284d_1721_dldesign_0_cycle1_af2pred (protein)
chain: SKLEEDKKKAEELKKEAEKLAEEAAKTTPEEAKKLRKELREKAKKVAEEVSPEIAKKVAEIAHEAQQKIAEAMQEIKK
B7: design_609_7ee6ce64-4629-41e8-bcb4-ba0da017284d_2306_dldesign_0_cycle1_af2pred (protein)
chain: LSENEKLKKAADYTSKAAKLAAEAAKKYKLPPEAVKKAQEAINLLFSSTDKETAEKAVELAKEAAKYMPESVAKKFLELVEKAAEYWS
B8: design_609_7ee6ce64-4629-41e8-bcb4-ba0da017284d_2471_dldesign_0_cycle1_af2pred (protein)
chain: MEALKARGDLDVVADQATQIAKLAAEHPELAELGKRAAELAARAKAAQAGDPEETIKKAKELRAERRELVAETKKRLAAL
B9: design_609_7ee6ce64-4629-41e8-bcb4-ba0da017284d_1996_dldesign_0_cycle1_af2pred (protein)
chain: AAAATAHEAIQTSTEAAEKLKKGKTEEDKELGKEIEEKRKELSRRAAEAQKEGPEAAKKAVAELAKFAEEAKKIAEEREKKRK
B10: design_609_7ee6ce64-4629-41e8-bcb4-ba0da017284d_1401_dldesign_0_cycle1_af2pred (protein)
chain: ALAALLEGLAKAAVIVARGIRRAARYAGDPRKAGFAFIVAGEQAFLVGRADPNPVAAAVLWLTGVLLIAIGLAIEAS
B11: design_609_7ee6ce64-4629-41e8-bcb4-ba0da017284d_1584_dldesign_0_cycle1_af2pred (protein)
chain: MNVEEAKKEAKEIRDETIAKMKAAKTPEEVAAVAHEGLQKLAEGAYKFKSNKEAEKIYEEARKEVIDAAREIAAALEAAA
B12: design_609_7ee6ce64-4629-41e8-bcb4-ba0da017284d_1780_dldesign_0_cycle1_af2pred (protein)
chain: MEQAELRREMVRLVREAGRILEEKAPEYPEAKEAIELLRKAVFLAGDKEKAPEALELLKKAAEIAKEIDPEAAELIKEALELAKKWKE
B13: design_609_7ee6ce64-4629-41e8-bcb4-ba0da017284d_2421_dldesign_0_cycle1_af2pred (protein)
chain: AAKEEVEKKAEEVIKKLKEIGEKDPNAKELTDDLIKTLKKEVEKYKDDPEKAKKAVDKAEKTADSLEEAVKY
B14: design_609_7ee6ce64-4629-41e8-bcb4-ba0da017284d_2085_dldesign_0_cycle1_af2pred (protein)
chain: LEEKLKELRALAKEAAEKAKEEGATKTANLLLKGVEASPLKAVGYVLVAADLLKASEKLKPWAEKLEKAAEEV
B15: design_609_7ee6ce64-4629-41e8-bcb4-ba0da017284d_2235_dldesign_0_cycle1_af2pred (protein)
chain: MKAKEEAEKKVEEVVEKGEKKVEEMKGLTAEEAEKVRNEIILEGQEVAAEAKKVDPEVGKKGFEKFRKVGEKAEKAVEEVK
B16: design_609_7ee6ce64-4629-41e8-bcb4-ba0da017284d_2408_dldesign_0_cycle1_af2pred (protein)
chain: SSAAEEAAKKVEETAKKIKEEGLPEEEAKKLLSEALLLVADHDSPELAERALKAFEELSKYYPGAAKAAKILKRRLEALKKN
B17: design_609_7ee6ce64-4629-41e8-bcb4-ba0da017284d_1630_dldesign_0_cycle1_af2pred (protein)
chain: AAGAAAVAAASKARGEALFELAAKAKFGTEEEAKEAEAKRKALTAAAKAVKAAAGTADAAAVATAARAQAEAIL
B18: design_609_7ee6ce64-4629-41e8-bcb4-ba0da017284d_2040_dldesign_0_cycle1_af2pred (protein)
chain: EEEEKEKKAKELEKEAVKHREEAFDKIAEGKLEEAKELAEKIRELAKKLEELGEEAKPLADRARKGARAVERLIEAAE
B19: design_609_7ee6ce64-4629-41e8-bcb4-ba0da017284d_1405_dldesign_0_cycle1_af2pred (protein)
chain: DLKKKIEAEAGKSYAEGVAESAAKIIAEIDPEIAPEYAEKVKKELTALAEKLADKSLETVYKEAKAIAKKVIEEAKKKK
B20: design_609_7ee6ce64-4629-41e8-bcb4-ba0da017284d_2287_dldesign_0_cycle1_af2pred (protein)
chain: SDLEATELQIKAARLVAEAKRALAELTPEEGLARAKELFAEAEKAVKAAAKLLSPEAGKALVAALKERSAAILAEAEKAAAA
B21: design_609_7ee6ce64-4629-41e8-bcb4-ba0da017284d_2406_dldesign_0_cycle1_af2pred (protein)
chain: ETEKKIKYLKEALYYLHLAIESAKLGSPPEAARRFVEIGIKKALEGDEEVGKELEKLLKELSPEEAAEAGAKLVEERIKELE
B22: design_609_7ee6ce64-4629-41e8-bcb4-ba0da017284d_1728_dldesign_0_cycle1_af2pred (protein)
chain: EAEKQALADAAKAAEKAAKAAKESPEKGAKAAKELAKAYPEVAKAANAAARYIEELGEEGVDAAEEILKHAIKTLKAKAAAL
B23: design_609_7ee6ce64-4629-41e8-bcb4-ba0da017284d_1790_dldesign_0_cycle1_af2pred (protein)
chain: NEADKEVEELTKKIKELTKKAKEALEKGNIEEAKKYAEEAMKAIKKAREIAPKASKELQKEASKAAAEAYEVYAEVEFKSK
B24: design_609_7ee6ce64-4629-41e8-bcb4-ba0da017284d_1771_dldesign_0_cycle1_af2pred (protein)
chain: KKEEALNYASEMRAYLIGAAAASKLPQAPQLEAEAREKAEKVGELLSPEVAKKIKELTEQAIAGTPEERKALAREIAELVKKAVEE
B25: design_609_7ee6ce64-4629-41e8-bcb4-ba0da017284d_2027_dldesign_0_cycle1_af2pred (protein)
chain: MTPEELLAKIKELAKKAKEAKDEKEAKKYLEEAKAAAAELKANGTPETAKQASAAVAEAYENYAEAVFKIK
B26: design_609_7ee6ce64-4629-41e8-bcb4-ba0da017284d_1964_dldesign_0_cycle1_af2pred (protein)
chain: SKESRLRRAKALAEEAIKLLEEGEYAWAAALLRAAAREAERAGNEEAAKLLREAAELAAKSALEGPKYKEEALRLAKEALEILEKE
B27: design_609_7ee6ce64-4629-41e8-bcb4-ba0da017284d_1936_dldesign_0_cycle1_af2pred (protein)
chain: SASEKTKEYLKKNDELGKKAAELSLKDEEKGLALAEKDVYIAIKASAILYKKGDEKALEHAKKFKEVAFKMLDE
B28: design_609_7ee6ce64-4629-41e8-bcb4-ba0da017284d_1354_dldesign_0_cycle1_af2pred (protein)
chain: AVAAAKAAAAKDAEEVNKLKFEAVDGDAETVEAVMKEVKARREEWLAKAKADPAAKAVYEAAAEGMDKTEKALQSVLDALKKN
B29: design_609_7ee6ce64-4629-41e8-bcb4-ba0da017284d_2350_dldesign_0_cycle1_af2pred (protein)
chain: SEKKLKAQKEALKLVEEVAKYAEEDPETAPKFGKEKAEEAYKYALELGLSEEEAEKLRKTTLRLVEAEIRGAKLVAEKRKKALE
B30: design_609_7ee6ce64-4629-41e8-bcb4-ba0da017284d_2409_dldesign_0_cycle1_af2pred (protein)
chain: SMEEEELRKKADEVAEKAAKIAEEADPELGKKFRERAEKAKKDPVDAYAYYVAQAAKSGGIILEKLGKEEEGKKLKELGKELEKALEE
B31: design_609_7ee6ce64-4629-41e8-bcb4-ba0da017284d_2006_dldesign_0_cycle1_af2pred (protein)
chain: EKLLGEGYADIIVDNTKSVIAADPSKAEEYVETNKAKGLARAEKIKDTEAGKVLKEKVEKEAEKLLAEAKKAKAAAEAAA

What follows are binders tested against VTCN1, Q7Z7D3.
Sequence of VTCN1, Q7Z7D3 (Q7Z7D3 whole entry): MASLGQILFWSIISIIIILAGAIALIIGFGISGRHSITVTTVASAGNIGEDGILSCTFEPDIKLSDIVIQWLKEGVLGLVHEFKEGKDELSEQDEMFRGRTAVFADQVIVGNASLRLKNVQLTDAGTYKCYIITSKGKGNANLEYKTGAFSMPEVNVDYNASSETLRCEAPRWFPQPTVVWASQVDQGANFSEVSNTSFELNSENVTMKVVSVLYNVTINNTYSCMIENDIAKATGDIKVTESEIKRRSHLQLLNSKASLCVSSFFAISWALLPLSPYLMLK

Binding in a display sort, inactive:
B1 not found
B2 not found
B3 not found
B4 not found
B5 not found
B6 not found
B7 not found
B8 not found
B9 not found
B10 not found
B11 not found
B12 not found
B13 not found
B14 not found
B15 not found
B16 not found
B17 not found
B18 not found
B19 not found
B20 not found
B21 not found
B22 not found
B23 not found
B24 not found
B25 not found
B26 not found
B27 not found
B28 not found
B29 not found
B30 not found
B31 not found
